# Experimental data taken from PubChem BioAssay (NCI).
# The panel holds about 83,000 compounds, 20% with a hit somewhere; the sample as a whole holds those more often.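 96-well plates, one dose, 48 hours. Percent growth reported; active if below 10.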 Active and inactive are the calls of the source.
# System: A549/ATCC NSCLC
# Test: NCI-60 one-dose screen, 48 h (100 = growth as untreated, 0 = no growth, -100 = all killed)
# Conditions: 10 µM unless noted
row,Compound,growth
1,O=c1c2ccccc2n2cnc3ccc(Cl)c1c32,67.8% (inactive)
2,CCN(CC)CC(O)COc1c(Br)c(Br)c(Br)c2c1OC(C)(C)C2 (centres undefined),132% (inactive)
3,N#Cc1c(-c2ccccc2)cc(-c2ccccc2)n(CCCC(=O)Nc2ccccc2N)c1=O,57.4% (inactive)
4,CC1OC(n2c3ccccc3c3c4c(c5c6ccccc6[nH]c5c32)C(=O)N(CCN2CCCC2)C4=O)CC(O)C1O (centres undefined),15.3% (inactive)
5,CCOC(=O)NC(C)C,95.7% (inactive)
6,COc1ccc2[nH]c(C(=O)N3CCN(C(=O)OCc4ccc5c(Cl)cc(Cl)c(O)c5n4)CC3)cc2c1,-68% (active)
7,O=C(/C=C/c1ccccc1)Nc1ncc(Cc2ccccc2Cl)s1,30.8% (inactive)
8,COC12C=C/C(=C(/C(=O)OCc3ccncc3)C(=O)CCCCCCCCC3(OC)C=C/C(=C(/C(=O)OCc4ccncc4)C(=O)CCCCCCCC1)O3)O2,9.15% (active)
9,CC(C)=CC(=O)OCC(=O)O[C@@H]1C[C@]2(C(C)C)O[C@@]1(C)[C@@H]1CC[C@@H](C)[C@H]1[C@@H]2OC(=O)/C=C/c1ccccc1,83.4% (inactive)
10,COc1ccc(Cc2cnc(NC(=O)c3cc(C)oc3C)s2)cc1,38.1% (inactive)
11,NC(Cc1ccc(O)c([N+](=O)[O-])c1)C(=O)O (centres undefined),100% (inactive)
12,CC(C)COc1nc2c(c(=O)n(C)c(=O)n2C)n1C,106% (inactive)
13,CCc1ccccc1-n1c(-c2ccc(OC)cc2)cc(-c2ccc(OC)cc2)c(C#N)c1=O,100% (inactive)
14,CCCCCOC(=O)c1c(C)[nH]c(/C=C2\N=C(c3ccc[nH]3)C=C2OC)c1C,-1.61% (active)
